Results taken from PubChem BioAssay AID2081 (NMMLSC, 2009).
Calls of active or inactive are those of the source. The rule behind the calls is not given here.

target: Bcl-2-like protein 2 (Homo sapiens) (UniProt Q92843); assay: Bcl-W/Bim complex disruptors – biochemical, multiplexed, bead-based flow cytometry, HTS hits, confirmation (AID 2081); details: Bim-Bcl-W binding displacement; series mostly up to 100 µM; inhibition of binding: at the top concentration
Sequence (Q92843 whole entry, looked up): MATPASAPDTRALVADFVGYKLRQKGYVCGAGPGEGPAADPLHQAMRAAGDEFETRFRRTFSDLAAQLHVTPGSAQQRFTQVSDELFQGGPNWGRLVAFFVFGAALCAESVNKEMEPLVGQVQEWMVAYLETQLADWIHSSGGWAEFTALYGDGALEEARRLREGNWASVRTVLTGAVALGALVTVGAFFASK

Inhibition of binding, inactive:
CC(=O)Nc1ccc(-n2cc(-c3ccccc3)[nH]c2=S)cc1 -1.83
C=CS(=O)(=O)c1sc(Cl)c(N2CCOCC2)c1[N+](=O)[O-] 19.6
O=C1/C(=C\c2ccco2)NC(=S)N1c1ccccc1 12.3
O=C(Nc1nnc(COc2ccc(Cl)cc2)s1)c1ccco1 -0.607
COc1ccccc1-n1c(-c2ccccc2)c[nH]c1=S 6.68
CNC(CC(=O)c1ccc([N+](=O)[O-])cc1)C(Cl)(Cl)Cl (stereo not drawn) 8.23
CCN(CC)c1ccc(NC(=O)c2ccccc2F)cc1S(=O)(=O)Nc1ccccc1OC -6.03
Cc1ccc(-c2cc(C(=O)Nc3nccs3)c3ccccc3n2)o1 7.16
CCN(CC)c1ccc(NC(=O)c2ccccc2Br)cc1S(=O)(=O)Nc1ccccc1OC -5.26
Cc1ccc(C=NNC(=O)CSc2nnc(-c3ccc(Cl)cc3)n2-c2ccccc2)o1 8.75
Cc1ccc(-c2cc(-c3ccc(C)o3)nc(N)c2C#N)cc1 7.17
COc1ccc(N2C(=O)C(Cl)=C(NC3C(=O)N(c4ccccc4)N(C)C3C)C2=O)cc1 (stereo not drawn) 3.21
O=c1c2c(n3nnnc3n1Cc1ccccc1)-c1ccccc1CC21CCCC1 6.66
Cc1ccc(-c2nc3c(c(=O)[nH]c(=O)n3Cc3ccccc3)n2C)o1 28.9
CCN(CC)c1ccc(NC(=O)COc2ccccc2C)cc1S(=O)(=O)Nc1ccccc1OC -2.83
CCN(CC)C(=O)COC(=O)c1cc(-c2ccco2)nc2ccccc12 8.46
Cc1cc(-c2cc(-c3ccc(Cl)cc3)nc(N)c2C#N)co1 9.15
O=[N+]([O-])c1c(NCCCO)cc(Sc2nc3ccccc3s2)c2nonc12 6.04
